Data taken from PubChem BioAssay AID504937 (National Center for Advancing Translational Sciences (NCATS), 2011).
Screen size: about 340,000 compounds; about 20 (0.006%) were called active. Calls follow the shape of the dose curve; as a rule, active = well fitted inhibition curve with a large enough effect; inconclusive = small, poorly fitted or top-dose-only effect; inactive = no such curve, though single readings can be large or run the other way. The full list was thinned out, with actives kept by preference.

What follows are molecules tested against Sphingomyelin phosphodiesterase (Homo sapiens) (UniProt P17405) (assay: Inhibitors of Secretory Acid Sphingomyelinase (S-ASM): qHTS). Conditions: placental ASM, HMU-PC fluorogenic substrate, 60 min; series mostly up to 57.5 µM; activity change, negative = inhibition: at the top concentration.
Excerpt: Atherosclerosis is the underlying process for cardiovascular disease and thus is a major contributor to disease burden in the population. […] Thus, selective small molecule inhibitors of S-ASM should block LDL modification and reduce aortic LDL retention and may serve as new agents for the treatment of atherosclerosis. In a collaboration between National Heart, Lung, and Blood Institute and the NCGC a high-throughput amenable screen was developed to identify potent and selective small molecule inhibitors of S-ASM. This enzymatic, fluorescent screen uses an ASM enzyme preparation derived from human placenta and was tested against the NIH Molecular Libraries Small Molecule Repository (MLSMR). NIH Chemical Genomics Center [NCGC] NIH Molecular Libraries Probe Centers Network [MLPCN] MLPCN Grant: MH093173-01 Assay Submitter (PI): Alan Remaley, National Heart, Lung, and Blood Institute and Wei Zhen, NIH Chemical Genomics Center
Two microliters of ASM enzyme (1:150 dilution from stock) are dispensed in 1536-well plate. 23 nL of compound and control are pinned into assay plate using the Kalypsys pintool. The plates are then incubated for 10 minutes at ambient room temperature. Then, 2 uL of the flurogenic substrate, HMU-PC0, (9 uM final) are added to the plate. An incubation for 60 minutes takes place at 37 masculineC. After that, 4 uL of stop solution is added to raise the pH to 10 to end the kinetic reaction. Plate is read on ViewLux, with detection set at Ex = 386 (10) nm and Em = 447 (10) nm.

Chain of Sphingomyelin phosphodiesterase (Homo sapiens) (P17405 47-631 limits assumed): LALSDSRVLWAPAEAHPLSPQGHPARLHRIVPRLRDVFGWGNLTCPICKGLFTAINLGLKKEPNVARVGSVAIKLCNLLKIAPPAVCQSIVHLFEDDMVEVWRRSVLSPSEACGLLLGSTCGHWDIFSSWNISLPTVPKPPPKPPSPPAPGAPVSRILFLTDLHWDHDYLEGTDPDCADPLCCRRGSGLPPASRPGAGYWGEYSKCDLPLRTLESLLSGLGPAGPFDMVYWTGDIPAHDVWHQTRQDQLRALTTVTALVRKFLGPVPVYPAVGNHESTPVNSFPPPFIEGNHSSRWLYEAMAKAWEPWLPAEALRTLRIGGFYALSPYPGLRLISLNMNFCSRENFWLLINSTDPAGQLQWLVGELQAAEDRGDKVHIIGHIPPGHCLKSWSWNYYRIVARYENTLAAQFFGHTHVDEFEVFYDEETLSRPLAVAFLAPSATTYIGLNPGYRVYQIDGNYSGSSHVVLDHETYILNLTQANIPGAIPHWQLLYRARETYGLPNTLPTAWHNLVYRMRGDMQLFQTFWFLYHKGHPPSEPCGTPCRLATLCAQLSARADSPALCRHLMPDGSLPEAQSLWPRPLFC

Activity change, negative = inhibition, inactive:
Cn1nc(C(F)(F)F)c2cc(NC(=O)OCC(C)(C)C)sc21 -4.28%, Cc1cccc(NC(=O)Cn2cc(C(=O)c3ccco3)c3ccccc32)c1 -9.25%, Brc1c(CSc2nncc3ccccc23)nc2ccccn12 1.36%, O=C(NCC1CCCO1)C1CCN(C2CCN(C(=O)C3CCCCC3)CC2)CC1 (stereo not given) 1.41%, O=C(CCNC(=O)c1ccc([N+](=O)[O-])cc1)Nc1ccccc1N1CCOCC1 5.76%, COc1ccccc1C1CC(=O)n2c(nc(-c3ccccc3)c2-c2ccccc2)S1 (stereo not given) -2.94%, Cc1ccc2c(c1)nnc1nnc(SCC(=O)O)n12 2.22%, CCOc1ccc(C(=O)N(Cc2ccc(N(C)C)cc2)C2CCS(=O)(=O)C2)cc1 (stereo not given) -3.39%, Cc1cccc(NC(=S)N(CCN(C)C)C(C)c2ccco2)c1 (stereo not given) 3.18%, COc1cc2c(cc1OC)C(Cc1cc(OC)c(OC)cc1[N+](=O)[O-])=NCC2 -9.32%, CC1CN(S(=O)(=O)c2ccccc2)C(C)CN1S(=O)(=O)c1ccccc1 (stereo not given) 0.844%, O=C(/C=C/c1cccc([N+](=O)[O-])c1)OCC(=O)N1CCOCC1 8.57%, COC(=O)c1sccc1-n1cccc1C(=O)C(=O)N1CCCCC1 -6.14%, Cc1ccc(-c2nc(C)sc2CC(=O)OCC(=O)Nc2c(F)cccc2F)cc1 4%, COc1ccc(C2/C=C\CN(CC(C)C)CC(=O)N2Cc2ccc(F)cc2)cc1 (stereo not given) -2.65%, COC(=O)c1c(C(=O)OC)c2n(c1C)CCS2 2.14%, CC(C)Cn1c(SCC(=O)Nc2ccc(Cl)cc2F)nc(O)cc1=O -4.26%, CC1(C)CC(=O)C=C(c2cccc3c2Oc2ccccc2S3)C1 -13.8%, O=C(CNc1cccc(S(=O)(=O)N2CCCCC2)c1)Nc1ccccc1F 21.8%, CCOc1ccc(NC(=O)CN(C)CC(=O)Nc2cccc(Cl)c2C)cc1OCC -1.93%, CS(=O)(=O)N1CCc2cc(C(=O)Nc3ccccc3Br)ccc21 -1.09%, COc1cccc(N2CCN(C(=O)Nc3ccc4c(c3)NC(=O)CO4)CC2)c1 -2.58%, CC1CCCCC1NC(=O)CCS(=O)(=O)c1cccc2nonc12 (stereo not given) -1.19%, FC(F)(F)c1ccc2c3n(nc2c1)CCN=C3c1ccc(Cl)cc1 -3.7%, O=C1CC[C@@H]2CC3(C[C@@H]4CCN1[C@H]24)Nc1cc([N+](=O)[O-])ccc1NC3=NC1CCCCC1 (stereo not given in full) -13.9%, Cc1ccc(S(=O)(=O)Nc2ccccc2CNc2c(C)n(C)n(-c3ccccc3)c2=O)cc1 -0.0525%, CCOc1ccc(CCNC(=O)COC(=O)CCS(=O)(=O)c2ccc(C)cc2)cc1OCC 0.919%, COC(=O)c1c(C)oc(C)c1S(=O)(=O)NCc1ccc(Cl)cc1 0.138%, CC(=O)NNC(=O)c1csc(Cc2c(Cl)sc3ccc(Cl)cc23)n1 -1.54%, N#C[C@]1(S(=O)(=O)c2ccccc2)C[C@@H]2ON=C(c3cccc(Br)c3)[C@@H]2C1 0.801%, O=C(NCc1ccncc1)C1CCCN(S(=O)(=O)c2ccc(Br)cc2)C1 (stereo not given) 4.64%, CN(C(=O)c1ccccc1)c1nccnc1C#N 7.06%, O=C(CSc1nnnn1-c1ccc(O)cc1)c1ccc(F)cc1 0.0285%, O=C(Nc1cccnc1Oc1ncnc2cc(Cl)ccc12)c1ccc(F)cc1 -1.19%, NC(CSC12CC3CC(CC(C3)C1)C2)C(=O)O (stereo not given) 2.86%, COC(=O)c1ccccc1NC(=O)CSc1nc2c(c(=O)[nH]1)CCC2 -0.0256%, COc1ccccc1NC(=O)CCC(=O)N1CC(C)Oc2ccc(C)cc21 (stereo not given) 4.08%, COc1ccc(Cc2nnc(SCC(=O)N(c3ccccc3)C(C)C)n(N)c2=O)cc1 -1.08%, COc1ccccc1CCNC(=O)CSc1nnc2ccc(-c3cccnc3)nn12 -1.74%, COc1cccc(NC(=O)N2CCC(NC(=O)C(Cc3cccc(C)c3)NC(C)=O)CC2)c1 (stereo not given) 3.08%, COC(=O)c1cccc(C(=O)N2CCC(CCC(=O)NCc3ccc(F)cc3)CC2)c1 3.52%, CCn1c(O)c2ccc(C(=O)N=NC(=O)c3cccnc3)cc2c1O -1.65%, Cc1oc(C)c(C(=O)NCCCC(=O)O)c1C(=O)NCCCC(=O)O 3.69%, COc1ccc(CN2CCOC2=O)cc1OC -0.898%, Cc1cc(C)n(-c2nnc(C)n2NC(=O)c2cccc(Cl)c2)n1 2.43%, C=CCC(Nc1ccccc1)c1cccc(OC)c1OC (stereo not given) 0.351%, N#C/C(C(=O)N1CCOCC1)=C1/SC(Cc2ccc(F)cc2)C(=O)N1c1ccccc1 (stereo not given) 0.557%, CC1(C)CC(=O)C=C(NCCN2CCNCC2)C1 3.44%, COCCn1c(SCC(=O)Nc2nc(C)cs2)nnc1C(C)C 3.44%, O=C(COc1ccc(F)cc1Br)NCC1COc2ccccc2O1 (stereo not given) 2.18%, O=C(COC(=O)c1ccc(F)c(S(=O)(=O)N2CCOCC2)c1)NCc1ccc2c(c1)OCO2 1.81%, CCN(CC(=O)NCc1cccs1)C(=O)/C=C/c1ccc(C)cc1 -0.0187%, O=S(=O)(c1ccccc1)N1CCC(c2ccccc2)CC1 0.311%, CC(=O)Nc1nc2c(s1)C(=O)NCC(C)(C)C2 -2.53%, CCOc1ccc(N2C(=O)Nc3ccccc3C2(O)C(=O)NCc2ccco2)cc1 (stereo not given) 0.0783%, CC(C)(C)NC(=O)NC(=O)COC(=O)CCC1CCCCC1 -1.67%, Cc1cccc(NC(=O)N(Cc2cc3cc(C)cc(C)c3[nH]c2=O)CC2COCCO2)c1 (stereo not given) -13.7%, Cc1ccc2[nH]c(C)c(CCNC(=O)NC3CCCCC3)c2c1 11.4%, Cc1ccc(S(=O)(=O)c2c[nH]c3ccc(C)cc3c2=O)cc1 4.26%, O=C(NC1CCCC1)C(c1ccccn1)N(C(=O)c1csnn1)C1CCCC1 (stereo not given) 1.68%, CC(C)(C)C(=O)Nc1c(Br)c(C2CC2)nn1-c1ccccc1 -0.807%, COc1ccccc1CCNS(=O)(=O)c1cc2c3c(c1)C(C)C(=O)N3CCC2 (stereo not given) 4.58%, COc1ccc(C(C(=O)NC2CCCCC2)N(C(=O)Cc2c[nH]c3ccccc23)c2ccccc2)cc1OC (stereo not given) -5.66%, O=C(Nc1ccc([N+](=O)[O-])cc1)C1CC12CCC2 (stereo not given) 0.622%, CS(=O)(=O)N1CCN(CC(=O)NC2CCCC2)CC1 -0.357%, COc1ccc(Nc2ncc(C(=O)N3CCN(c4ccccc4OC)CC3)c3ccccc23)cc1 -5.7%, CCC(CC)C(=O)Nc1ccc(S(=O)(=O)Nc2nccs2)cc1 3.8%, O=C(NCC(=O)N(CC1CCCO1)C(C(=O)NC1CCCCC1)c1ccccc1)c1ccco1 (stereo not given) -1.66%, O=C(CCN1C(=O)COc2ccccc21)NCCCN1CCN(c2ccc(F)cc2)CC1 2.7%, Nc1cccc2c1C(=O)N(Cc1nnc(-c3ccccc3Br)o1)C2=O 340%
